3T3 cytotox: NIH 3T3 cell cytotoxicity. NIH 3T3 viability, CellTiter-Glo ATP luminescence, 48-72 h. Potency, µM (titrated, usually from 96.7 µM), hits mostly inhibitors. hit rate 4.3% among 94,000; note: nearly all actives have a fitted effect of over 55% in size
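Cytotoxicity was measured by CellTiter-Glo ATP luminescence after 48 or 72 h compound exposure at 37 °C. Mouse NIH 3T3 fibroblasts were seeded at 400 cells/well and dosed by 23 nL pin transfer.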
hNpr1 antagonist: blocks ANP-stimulated signaling of human Npr1 receptor | HEK293 hNpr1 GloSensor cGMP, ANP-stimulated luminescence | Potency, µM (top dose mostly 46.3 µM), hits mostly inhibitors | hit rate 1.6% among 76,000 | P16066 | AID 1347048; calls by dose curve; note: nearly all actives have a fitted effect of over 60% in size
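HEK293 cells stably expressing human Npr1 and cGMP GloSensor pGS-40F, loaded 2 h with 2% GloSensor reagent, given compound 30 min at room temperature. Luminescence read before and 20 min after 0.1 nM hNppA.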
HEK cytotox: kills HEK 293 cells. HEK 293 viability, ATP luminescence (CellTiter-Glo), 48-72 h. Potency, µM (doses to about 115 µM), most hits filed as inhibitors. hit rate 6.6% among 94,000. AID 1345083; note: nearly all actives have a fitted effect of over 60% in size
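HEK 293 cells seeded at 250 cells/well were exposed to compound for 48 or 72 hr at 37 degree Celsius. Viability taken as ATP content by CellTiter-Glo luminescence.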
FLuc inh: blocks purified firefly luciferase enzyme activity; hit rate 2.5% among 76,000; purified P. pyralis luciferase, luminescence, biochemical; AID 1347043; P08659; Potency, µM (titrated, usually from 115 µM), actives largely listed as inhibitors; note: nearly all actives have a fitted effect of over 65% in size
Target sequence (P08659 whole entry, looked up): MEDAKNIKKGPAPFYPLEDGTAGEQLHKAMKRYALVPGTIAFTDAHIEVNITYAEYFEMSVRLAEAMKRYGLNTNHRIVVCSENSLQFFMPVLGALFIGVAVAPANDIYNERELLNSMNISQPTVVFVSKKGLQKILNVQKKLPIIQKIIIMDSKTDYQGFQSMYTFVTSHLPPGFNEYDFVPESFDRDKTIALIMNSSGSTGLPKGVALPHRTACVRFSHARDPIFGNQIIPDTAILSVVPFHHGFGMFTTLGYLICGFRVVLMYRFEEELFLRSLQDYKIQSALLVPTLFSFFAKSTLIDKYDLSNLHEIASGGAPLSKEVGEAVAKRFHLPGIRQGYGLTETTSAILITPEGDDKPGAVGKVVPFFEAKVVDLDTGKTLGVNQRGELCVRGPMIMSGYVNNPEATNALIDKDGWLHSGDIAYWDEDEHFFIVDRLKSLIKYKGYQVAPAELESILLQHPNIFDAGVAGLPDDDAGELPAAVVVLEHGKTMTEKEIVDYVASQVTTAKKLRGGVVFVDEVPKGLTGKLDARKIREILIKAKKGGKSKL
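Purified P. pyralis luciferase (10nM final) in 50mM Tris acetate pH 7.5, 10mM Mg acetate, 0.01% Tween-20, 0.05% BSA with 10uM D-luciferin and 10uM ATP. Compounds titrated qHTS. Luminescence imaged on CCD.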
GPT2 inhibitor: inhibitors of human GPT2 alanine aminotransferase | Recombinant GPT2, coupled pyruvate oxidase/HRP Amplex Red fluorescence | Potency, µM (highest dose often 57.7 µM), usual class: inhibitors | hit rate 0.25% among 100,000 | AID 1671188; note: nearly all actives have a fitted effect of over 60% in size
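Fluorescence of coupled pyruvate oxidase/HRP/Amplex Red system (50uM Amplex, 30 min, dark) reports pyruvate formed by GPT2. Enzyme reaction: 10ng/uL GPT2, 2mM L-alanine, 250uM a-KG, 30 min room temperature, pH 7.5; 50uM AOA control.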
Numbers stand for hits; n = inactive; u = inconclusive; x = no result shown; ! = a repeat was not active; [ ] = remark or other dose. Sampled rows, rich in hits. Any-hit rate of the full collection: about 10%. Unless noted, calls come from the whole dose curve; as a rule, active = well fitted curve in the direction sought with a large enough effect; inconclusive = small, poorly fitted or top-dose-only effect, or another doubt; inactive = no such curve, though single readings can be large; an effect the other way counts as inactive or inconclusive.

SMILES	3T3 cytotox	hNpr1 antagonist	HEK cytotox	FLuc inh	GPT2 inhibitor
COC(=O)NC1CCN(Cc2ccc(-c3ccsc3)cc2)C1 (stereo not drawn)	u	x	100µM	x	n
COc1ccc(CC2CCOC3(CCN(C(=O)CC(C)C)CC3)C2)cc1 (stereo not drawn)	u	u	u	n	n
O=C1NCCCCCCN(C(=O)c2cc(CN3CCOCC3)on2)[C@H]2CCCC[C@@H]12	n	n	n	n	n
O=C(c1ccccc1F)N1CCC(C(=O)N2CCC(c3ccccc3)CC2)CC1	n	x	u	x	u
O=C(NCc1ccc(Cl)cc1)C1CCN(c2ccnc3ccnn23)CC1	u	x	u	x	n
O=C(NC1CCN(c2cc(-c3ccc(Cl)cc3)[nH]n2)C1)c1ccc2c(c1)OCO2 (stereo not drawn)	u	n	u	n	u
COc1ccc(Nc2cc3c(cn2)CN(CCc2ccccc2)CCN3)cc1OC	25µM	n	50µM	n	u
O=C(Cc1ccc(Cl)cc1)N1CCC2(CC1)NC(=O)N(c1ccccc1Cl)N2	39.8µM	n	89.1µM	n	u
COc1ccc(C(=O)NC[C@@H]2CC[C@H]3C[C@@H]2C3(C)C)cc1	u	u	100µM	n	n
COC(=O)c1ccc2c(c1)nc1n2[C@@H](CNC2CCOCC2)COC1	n	n	n	n	n
CCCNC(=O)CN1C(=O)NC(c2ccccc2OC)C2=C1COC2=O (stereo not drawn)	n	n	n	n	n
COc1ccc2[nH]c3c(c2c1)CCNC31CCN(C(=O)c2ccccc2F)CC1	u	n	u	n	n
C=CCN1CCc2ccccc2N(CC(O)COc2ccc(OC)cc2)CCC1=O (stereo not drawn)	u	x	n	x	n
O=C(c1ccccc1)N1CCN(c2nc3ncccc3o2)CC1	n	n	n	n	n
Cc1ccc(C(=O)Nc2cc(C3CCCC3)nn2C)cc1	n	x	u	x	n
C=C(C)C1CC[C@]2(C(=O)O)CC[C@]3(C(=O)O)[C@H](CCC4[C@@]5(C)CC[C@H](O)C(C)(C)C5CC[C@]43C)C12 (stereo partly drawn)	x	x	x	x	n
CCOC(=O)c1cccc(NC(=O)N2CC[C@@H](CC(=O)Nc3ccccc3)[C@@H](CC)C2)c1	n	n	n	n	n
CC(C)C(=O)N1CCC(Oc2ccc3c(cnn3CCC(=O)O)c2)CC1	u	n	n	n	n
COc1ccc(-n2nc(C)c([C@@H]3C=C[C@@H](NCc4ccccc4)C3)c2C)cc1	u	u	79µM	50µM	n
CC(=O)N1CCN(c2nc3c(s2)CC(C(=O)NCc2cc(F)cc(F)c2)CC3)CC1 (stereo not drawn)	n	n	u	n	n
CC(C)c1cccc(-c2cc(NCc3ccccn3)nc3[nH]ccc23)n1	u	n	45µM	u	n
CN(C)C(=O)Cc1c[nH]c2ncc(-c3cnn(C)c3)cc12	u	n	n	n	u
COc1ccc(C(=O)N[C@@H]2C=C[C@@H](c3c(C)nn(Cc4ccccc4)c3C)C2)cc1	u	n	u	u	n
COc1cc2c(cc1-c1ccc(OC(F)(F)F)cc1)OCC(C)(C)CC2CO (stereo not drawn)	u	x	22.4µM	x	n
CCCNc1cc(N2CCC(CCC(=O)NCc3ccccc3)CC2)ncn1	n	n	n	u	n
SMILES	3T3 cytotox	hNpr1 antagonist	HEK cytotox	FLuc inh	GPT2 inhibitor
Cc1noc(C)c1CN1CCNc2cc(Nc3ccccc3)ncc2C1	n	n	u	35µM	n
COc1ccccc1-c1ccc(CN2CCCCC2C(=O)NC2CCCC2)cc1 (stereo not drawn)	u	x	35µM!	x	x
Cc1cnc(C(=O)N[C@@H]2CCC[C@@H]2C(=O)Nc2ccc(C)c(F)c2)cn1	n	n	n	n	n
Cc1cc2c(Nc3cccnc3)nc(-c3c(C)noc3C)cc2[nH]1	u	n	u	n	n
Cc1cccc(-c2cccc(CN3CCC(NC(=O)c4ccccc4)CC3)c2)c1	25µM	x	35µM	x	n
Cn1ncc2c(C(=O)N3CCOCC3)cc(-c3ccc(C(F)(F)F)cc3)nc21	u	x	n	x	x
CC(C)(C)c1ccc(-c2cc(C[C@H]3CNCC[C@H]3CC(=O)Nc3nccs3)no2)cc1	8.91µM	n	u	n	n
Cc1ccccc1-c1nccc2c(=O)cc(N(C)C3CCOCC3)oc12	25µM	n	n	n	n
Cc1nc(-c2ccc(F)cc2)n(CC(=O)Nc2ccc(F)c(Cl)c2)c(=O)c1CCO	u	n	35.5µM	n	n
CCC(=O)N1CCN(c2nc3c(s2)CC(C(=O)Nc2ccc(C(C)C)cc2)CC3)CC1 (stereo not drawn)	u	u	35.5µM	n	n
COc1ccc(NC(=O)Nc2ccc(C)n(CC(=O)N3CCCN(C)CC3)c2=O)cc1	n	n	n	u	n
CN1Cc2cccn2CC1CNC(=O)c1ccco1 (stereo not drawn)	n	n	n	n	n
CN(C)c1cccc(NC(=O)Cc2c[nH]c3ncc(-c4cnn(C)c4)cc23)c1	31.6µM	n	70.8µM	n	n
CCC(=O)NCc1cc2c(nc1OC)CN(C1CCCC1)C2=O	u	n	n	n	n[11.5 µM]
Cc1noc2c(NC3CCC(O)CC3)cc(-c3ccc(F)cc3)nc12 (stereo not drawn)	22.4µM	n	u	n	n
CN1C[C@@H](NC(=O)c2cccnc2)C[C@H]1c1nc(-c2cnccn2)no1	n	n	n	n	n
COc1cccc(C(=O)N2CCC(N3C(=O)c4c(c(C)nn4-c4ccccc4)C3C)CC2)c1 (stereo not drawn)	u	x	40µM	x	x
COc1ccc(-c2nc(C3CC3)nc3c2CCN(Cc2cccc4ccccc24)CC3)cc1	n	x	u	x	n
CCCNC(=O)N1CCCCCC1CN1CCOCC1 (stereo not drawn)	n	n	n	n	n
Oc1ccc(-c2nc(C3CC3)nc3c2CN(Cc2ccc(C(F)(F)F)cc2)CC3)cc1	u	n	89.1µM	n	n
Fc1ccccc1-c1cnc2n[nH]c(-c3ccccc3)c2n1	89µM	n	112µM	n	n
